Results as given in PubChem BioAssay AID504770 (ICCB-Longwood Screening Facility, Harvard Medical School, 2011).
Screen size: about 130,000 compounds; about 350 (0.27%) were called active. For the sample, actives were picked, then their nearest neighbours and some compounds at random. Unmarked numbers belong to inactive results. No stated cut-off is given here; in the data, active means z-score below about -2 (passing the limit was not always enough); inactive means the rest.

Test: PubChem AID 504770
Details: E. coli YBA685 rctB-dependent plasmid, OD600 growth, 3 h; stronger effect = lower value
Work on `COc1ccc2c(CC(=O)OCc3cc(Cl)c4c(c3)OCCCO4)coc2c1` yielded a z-score of -0.55. Work on `Cc1nn(-c2ccccc2)c(OC(=O)c2ccc(Br)o2)c1Sc1ccccc1` yielded a z-score of 0. With `O=C(CNC1CCCC1)Nc1ccc(N2CCCC2)cc1` the z-score was -0.15. Compound `CCOc1ccc(NCc2nc3ccccc3n2C)cc1` has a z-score of 0.75. For `CC(=O)Oc1cccc2c1C(=O)C=CC2=O`, the z-score was -6.5 (active). `COC(=O)CC1=C(C(=O)OC)C2(C(=O)N1)C(C#N)=C(N)Oc1ccccc12` (centres undefined) showed a z-score of 0.45. With `O=C1NCCCCC1NC(=S)Nc1ccccc1` (centres undefined) the z-score was -0.25. `N#Cc1c(SCC(=O)C23CC4CC(CC(C4)C2)C3)sc2c(=O)[nH]c(=O)[nH]c12` gave a z-score of -0.7. Work on `Cc1cccc(CC2(Cc3cccc(C)c3)C(=O)OC(C)(C)OC2=O)c1` yielded a z-score of 0.1. In the case of `CC(=O)Oc1cccc2c1OC(C)(C)C2`, the z-score is reported as 1.6. `CC(=O)Oc1ccc2c(=O)c(-c3ccccc3)coc2c1C` gave a z-score of 0.9. In the case of `O=C(CCn1c(=O)oc2ccccc21)Sc1ccc(C(F)(F)F)cc1`, the z-score is reported as 0.8. With `O=C1CCCC2=C1C(c1ccccn1)C1=C(CCCC1=O)O2` the z-score was -2.45 (active). Work on `N#CC1=C(N)C(C#N)(C#N)C(c2cccs2)C=C1C1CC1` (centres undefined) yielded a z-score of -0.95. `COc1ccccc1-c1nnc(C2CCN(S(=O)(=O)c3ccc(C)cc3)CC2)o1` showed a z-score of 0.85. Work on `O=C(COc1ccc(Cl)cc1)Nc1c(-c2ccc(F)cc2)nc2ccccn12` yielded a z-score of -0.15. For `CCN1CCN(C(=O)c2ccc(/C=C3/Sc4ccccc4N(Cc4ccccc4C)C3=O)cc2)CC1`, the z-score was 0.25. Work on `Cc1c(C(=O)NC2CCCCC2)sc2nc(-c3ccc(F)cc3)cn12` yielded a z-score of 0.15. In the case of `CN(C(=O)Cn1nc(C(F)(F)F)c2c1CCC2)C1CCCCC1`, the z-score is reported as -0.25. `O=C(Cn1nnc(-c2ccccc2)n1)NC(=O)NCc1ccccc1` showed a z-score of -0.5. With `CC(Sc1nc(N)nc(N)n1)C(=O)NC1(C#N)CCCCC1` (centres undefined) the z-score was -0.4. Work on `C=CCNc1nc(SC)nc2ccccc12` yielded a z-score of 1.45. With `Cc1ccc(Cn2ccsc2=NC(=O)COC(=O)Cn2c(C)csc2=O)cc1` the z-score was -3.3 (active). `CCS(=O)(=O)c1ccc2c(c1)N1CCS(=O)(=O)N=C1O2` gave a z-score of 0.9. Compound `COc1ccc(-c2cc(C(=O)NCCCN3CCOCC3)no2)cc1` has a z-score of 0.4. `O=S1(=O)CCN(Cc2cc(F)cc3c2OCOC3)CC1` showed a z-score of 0.35. In the case of `CCCN1CCC(NC(=S)Nc2ccc3c(c2)OCO3)CC1`, the z-score is reported as 1.7. Compound `Cc1csc(=O)n1CC(=O)OCC(=O)c1ccc(Cl)s1` has a z-score of 1.15. `O=C1CCCC2=C1C(c1ccccn1)Nc1ccc3ncccc3c12` (centres undefined) gave a z-score of -0.55. Compound `Cc1c(C(=O)NCc2ccc(OC(C)C)cc2)oc2ccc3c(c12)C=CC(C)(C)O3` has a z-score of 0.85. With `O=c1[nH]nc2ccccn12` the z-score was 1. In the case of `CSc1nc(=O)n(Cc2ccccn2)c2c1CCC2`, the z-score is reported as -0.15. For `Cc1nc2c3ccccc3n3c(CCCC(=O)NCc4ccccn4)nnc3n2n1`, the z-score was 1.15. For `O=C1C=CC(=O)N1c1ccc(Br)cc1`, the z-score was 0.05. `Clc1ccc2c(Sc3nncn3-c3ccccc3)ccnc2c1` showed a z-score of 0.2. In the case of `CS(=O)(=O)Nc1ccccc1C(=O)OCC(=O)NC1CC1`, the z-score is reported as -0.75. With `Cc1ccccc1C(=O)CC#N` the z-score was -3.2 (active). In the case of `CC(=O)NCc1ccc(C(=O)COC(=O)c2cc(-c3ccccc3)nn2-c2ccccc2)o1`, the z-score is reported as 0.5. In the case of `Oc1c(Cl)cc(Cl)c(Cl)c1Cc1c(O)c(Cl)cc(Cl)c1Cl`, the z-score is reported as -3.25 (active). In the case of `Cc1ccccc1Oc1ccc(S(=O)(=O)N2CC(C)OC(C)C2)cc1` (centres undefined), the z-score is reported as 0.7. In the case of `N#Cc1c(=O)c2nc(NCCc3ccccc3)ncc2n2c(=O)c3cc(Br)ccc3[nH]c12`, the z-score is reported as -1.25. With `COC(=O)CN1C(=O)C(C)(C)Oc2ccc(C(=O)Nc3cccc(OC)c3)cc21` the z-score was -0.45. `O=C1NN(c2ccc(Cl)c(Cl)c2)C(=O)/C1=C\C=C\c1ccccc1` gave a z-score of 0.25. In the case of `CN(C)c1ccc(/C=N/S(=O)(=O)c2ccccc2)cc1`, the z-score is reported as -1.15. With `CCOC(=O)CN1C=NS(=O)(=O)c2ccccc21` the z-score was 0.4. Work on `CCc1cccc(NC(=O)CC(=O)Nc2ccc3nc4n(c(=O)c3c2)CCCCC4)c1` yielded a z-score of 0.6. Compound `CCc1nc2ccccc2n1CCO` has a z-score of 0.6. `CCCc1cc(=O)[nH]c2c1c(C)nn2-c1cccc(F)c1` showed a z-score of 2.25. With `CC(OC(=O)C1CCN(C(=O)c2ccc(Cl)cc2)CC1)C(=O)NC1CC1` (centres undefined) the z-score was 1.3. `Cc1nc(/N=C(/N)NC(=O)c2ccccc2)nc2ccccc12` showed a z-score of 0.6. In the case of `O=C(CCS(=O)(=O)c1cc(Br)cc2c1N(C(=O)C1CC1)CC2)NCc1ccc(F)cc1`, the z-score is reported as -0.8. Work on `CC(=O)Oc1ccc(OC(C)=O)c2c1C1C=CC2CC1` yielded a z-score of 0.85. Work on `Cc1c(OCC#N)ccc2c3c(c(=O)oc12)CCC3` yielded a z-score of -0.7. Compound `O=C(CC(NCc1ccco1)C(=O)O)Nc1cccc(C(F)(F)F)c1` (centres undefined) has a z-score of 1.45. In the case of `Cc1cc(C)c(C)c(OCC(=O)N(Cc2nc(-c3ccccc3)no2)C2CCCCC2)c1`, the z-score is reported as -0.5. In the case of `O=C(Nc1ccc(Cl)c(Cl)c1)Nc1ccnn1C1CCCCC1`, the z-score is reported as -1.3. Compound `Cc1cccc(NC2=NC3CS(=O)(=O)CC3S2)c1` (centres undefined) has a z-score of -0.4. With `O=C(COC(=O)/C=C/c1cn(-c2ccccc2)nc1-c1ccccc1)NC1CC1` the z-score was -2.45. `CCOC(=O)C(Cc1ccccc1)C(=O)Nc1cccc(C)n1` (centres undefined) showed a z-score of -0.4. `O=C1CCc2cc(S(=O)(=O)NCC3CCCO3)cc3c2N1CC3` (centres undefined) gave a z-score of 0.8. With `c1ccn2c(c1)nc1nc3nonc3nc12` the z-score was -5.05 (active). With `O=C(c1[nH]nc2c1CCc1ccccc1-2)N1CCCC1` the z-score was -0.15. With `CN1/C(=C\C(=O)COC(=O)C(C)(C)C)C(C)(C)c2ccccc21` the z-score was -0.4. `COc1cccc(/C=N/NC(=O)Cc2ccccc2)c1` gave a z-score of -0.6. Compound `CN1CCN(c2nc(C34CC5CC(CC(C5)C3)C4)cs2)CC1` has a z-score of 0.45. For `CC(C)CNC(=O)c1ccc(N(C)C)cc1`, the z-score was -1.2. With `C=CCN(C(=O)C1CCCC1)c1nc2c(s1)CCCC2` the z-score was -1.05. With `CCSc1nnc(SCC(=O)c2ccc3[nH]c(=O)[nH]c3c2)s1` the z-score was 1.6. `CCC(=O)N1CCc2cc(Br)cc(S(=O)(=O)NCCN3CCN(c4ccccc4F)CC3)c21` showed a z-score of -0.85.
